PubChem BioAssay

molecular target: Homeobox protein Hox-A13 (Mus musculus) (UniProt Q62424); experiment: inhibitors of HoxA13-DNA binding, primary screen, biochemical, fluorescence polarization, labeled oligonucleotide (AID 1185); details: 15 min, higher = more signal, called active from +8 up or from −8 down
Sequence (Q62424 whole entry, looked up): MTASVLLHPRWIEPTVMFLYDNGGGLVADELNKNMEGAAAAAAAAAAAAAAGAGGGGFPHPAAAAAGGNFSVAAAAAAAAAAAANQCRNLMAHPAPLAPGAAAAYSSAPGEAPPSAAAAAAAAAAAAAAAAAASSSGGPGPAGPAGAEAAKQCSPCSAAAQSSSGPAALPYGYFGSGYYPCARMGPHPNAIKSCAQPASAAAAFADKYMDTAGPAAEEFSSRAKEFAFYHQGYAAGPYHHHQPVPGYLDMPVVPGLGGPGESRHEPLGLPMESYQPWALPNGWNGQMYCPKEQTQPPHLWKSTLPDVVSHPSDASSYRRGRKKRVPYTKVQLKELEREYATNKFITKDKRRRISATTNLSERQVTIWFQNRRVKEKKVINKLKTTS

z-score, inactive:
CC(C)(C)OC(=O)CC[C@]1(C(=O)NCC(O)CO)N=C(c2ccc(OCCCO)cc2)O[C@H]1c1ccccc1CN=[N+]=[N-] (stereo partly drawn) -5.33, CCOC(=O)C=Cc1cccc(OC)c1O -0.697, C=CCN1C(=O)[C@]2(Cc3ccccc31)N=C(c1ccc(OCCCO)cc1)O[C@@H]2c1ccccc1 -4.97, C=CC[C@@]1(C(N)=O)N=C(c2ccc(OCCCO)cc2)O[C@@H]1c1ccccc1N=[N+]=[N-] -6.09, C=CCC(OC(C)=O)[C@@H]1[C@@H](N(Cc2cc3ccccc3o2)C(=O)c2cccc3ccccc23)c2cc(OCCCO)ccc2N1C(=O)Cc1ccc(OC)cc1 (stereo partly drawn) -3.31, O=C1C2C=CC(C(O)c3ccc(-c4ccccc4)s3)N(Nc3ccccc3F)C2C(=O)N1c1ccccc1 (stereo not drawn) 0.151, C=CC[C@@]1(C(=O)OC)N=C(c2ccc(OCCCO)cc2)O[C@@H]1c1ccccc1CN=[N+]=[N-] -3.73, O=C1C2C=CC(C(O)C3CC=CCC3)N(n3cnnc3)C2C(=O)N1Cc1ccccc1 (stereo not drawn) -3.36, CN(C)CCCC[C@@H]1NC(=O)[C@@H]2C[C@H](C(=O)NCCCCCN)[C@H](c3ccc(O)cc3)N2C1=O -1.21, CCOC(=O)C1=C[C@@H](C(C)(C)C)N(S(=O)(=O)c2ccc(C)cc2)[C@H]1c1ccc(Cl)c(Cl)c1 -0.524, C=CCN1C(=O)[C@@]2(O[C@@H](CCO)[C@H]([Si](C)(C)c3ccc(OC)cc3)[C@H]2C)c2cc(NC(C)=O)ccc21 -6.52, CCN(CC)c1ccc(N2CC=CC34O[C@@H]5/C=C\CCC(C)OC(=O)C5[C@H]3C(=O)N(CCCCCCO)[C@@H]4C2=O)cc1 (stereo partly drawn) -5.99, [N-]=[N+]=NCc1ccccc1C[C@]1(C(N)=O)N=C(c2ccc(OCCCO)cc2)O[C@H]1c1ccccc1N=[N+]=[N-] -4.7, COCCOC(=O)N1C(=O)[C@@]2(c3cc(C#CC4=CCCCC4)ccc31)[C@H](C(=O)N1CCN(c3ncccn3)CC1)[C@H]1C(=O)O[C@H](c3ccccc3)[C@H](c3ccccc3)N1[C@@H]2c1ccc(OCCO)cc1 1.96, Cc1ccc(S[C@]2(C(=O)NCC(C)C)CC(=O)N(Cc3ccccc3)[C@@H]2c2ccc(CO)cc2)cc1 -2.95, O=C1c2ccccc2[C@](Cc2ccccc2I)(C(=O)O)[C@H](c2ccc(CO)cc2)N1Cc1ccccc1C(F)(F)F -5.85, C=C(C)[C@@H]1CC=C(C(O)C2C=CC3C(=O)N(Cc4ccccc4)C(=O)C3N2n2cnnc2)CC1 (stereo partly drawn) -1.35, C=CCNC(=O)[C@@H]1[C@H]2C(=O)O[C@H](c3ccccc3)[C@H](c3ccccc3)N2[C@H](c2ccccc2OCCO)[C@@]12C(=O)N(C(=O)OCCOC)c1ccc(C#CCC(C(=O)OC)C(=O)OC)cc12 -0.757, CCCC[C@H]1OB(O)C[C@H]2C1=C(COc1ccccc1)C[C@H]1C(=O)N(Cc3ccccc3)C(=O)[C@H]12 -6.65, CC(C)C(O)C1C=CC2C(=O)N(C)C(=O)C2N1N1CCCCC1 (stereo not drawn) -4.51, CCN(CC)c1ccc(N2CC=CC34O[C@@H]5/C=C\CCCOC(=O)C5[C@H]3C(=O)N(CCCO)[C@@H]4C2=O)cc1 (stereo partly drawn) -6.09, Cn1c2c(c3ccccc31)C(=O)C1NC2C=CC1(C)C(=O)OCc1ccccc1 (stereo not drawn) -3.9, CO[C@H]1O[C@H](CO)[C@@H](OC(=O)Nc2ccccc2-c2ccccc2)[C@H](OC(=O)Nc2ccccc2-c2ccccc2)[C@H]1OC(=O)Nc1ccccc1-c1ccccc1 -2.05, O=c1cccc(-c2cccc3ccccc23)o1 -1.69, O=C(NCC(O)CO)[C@@]1(Cc2ccccc2)COC(c2ccc(OCCCO)cc2)=N1 (stereo partly drawn) -5.97, O=C1O[C@H](c2ccccc2)[C@H](c2ccccc2)N2[C@H]1[C@@H](C(=O)NC[C@H](O)c1ccccc1)[C@]1(C(=O)Nc3ccc(C#CC4(O)CCCCCC4)cc31)[C@H]2c1ccccc1OCCO -2.77, CC(C)C(=C=CC[C@H](O)c1ccccc1OCCO)CCO -3.12, COC(=O)c1c2oc(c1C(=O)OC)C(=O)N[C@H](Cc1ccccc1)Cn1nncc1C1(CCCCC1)NC(=O)N[C@H](CO)CC2 -2.22
